From PubChem BioAssay
For part of these data: Potency and affinity values are given separately. Activity calls are given as the source filed them. Unless noted, no rule for the calls is given here.

Assays:
[1] = antimalarial activity against Dd2 strain (AID 2302;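 active = growth inhibition above 50% at the single 2 µM test dose, taken to imply half-maximal potency below 2 µM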;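 also: 0% = DMSO untreated growth and 100% = chloroquine plus artemisinin killed control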); conditions: P. falciparum Dd2 in RBCs, LDH growth readout, 72 h; at 2 µM; active compounds read high
[2] = human hepatoma cell viability loss – ATP luminescence, cytotoxicity control for P. falciparum antimalarial project, primary screen (AID 2303;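 active = inhibition above 50%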;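 also: 0% = DMSO wells and 100% = digitonin-killed cells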); conditions: HepG2 viability, 24-48 h, at 10 µM, active compounds read high
[3] = molecular target: L-lactate dehydrogenase (Plasmodium falciparum (isolate CDC / Honduras)) (UniProt Q27743); assay: PfLDH activity inhibition – cell lysate, 3D7 strain, counter-screen for P. falciparum growth inhibition project (AID 2304);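 also: 0% = vehicle and 100% = reference inhibitor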; conditions: P. falciparum 3D7 crude extract, LDH APAD/NBT absorbance; at 2 µM; active compounds read high
L-lactate dehydrogenase (Plasmodium falciparum (isolate CDC / Honduras)), sequence (Q27743 whole entry, looked up): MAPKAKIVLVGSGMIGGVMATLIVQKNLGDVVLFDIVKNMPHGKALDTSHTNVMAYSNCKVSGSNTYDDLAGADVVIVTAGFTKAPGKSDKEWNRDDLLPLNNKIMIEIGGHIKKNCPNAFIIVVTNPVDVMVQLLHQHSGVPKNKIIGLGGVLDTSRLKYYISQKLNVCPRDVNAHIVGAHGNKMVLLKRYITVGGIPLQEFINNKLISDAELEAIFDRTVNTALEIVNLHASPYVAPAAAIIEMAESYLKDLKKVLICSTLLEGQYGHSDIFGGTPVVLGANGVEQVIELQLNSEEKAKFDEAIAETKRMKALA

[4] = inhibition of 3D7 malaria parasite growth – strain 3D7 (AID 2306);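 also: 0% = DMSO wells and 100% = chloroquine plus artemisinin control wells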; conditions: P. falciparum 3D7 erythrocytic growth, LDH absorbance, 72 h; at 2 µM; active compounds read high
[5] = molecular target: Calcium-dependent protein kinase 1 (Plasmodium falciparum (isolate 3D7)) (UniProt P62344); assay: PfCDPK1 kinase inhibitors, biochemical, TCAMS library (AID 1159585; cut-off not given, nearly all actives have IC50 up to about 0.98 µM;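 also: inhibitors leave more ATP so luminescence rises with inhibition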); conditions: recombinant PfCDPK1, Kinase-Glo ATP depletion luminescence
Calcium-dependent protein kinase 1 (Plasmodium falciparum (isolate 3D7)), sequence (P62344 whole entry, looked up): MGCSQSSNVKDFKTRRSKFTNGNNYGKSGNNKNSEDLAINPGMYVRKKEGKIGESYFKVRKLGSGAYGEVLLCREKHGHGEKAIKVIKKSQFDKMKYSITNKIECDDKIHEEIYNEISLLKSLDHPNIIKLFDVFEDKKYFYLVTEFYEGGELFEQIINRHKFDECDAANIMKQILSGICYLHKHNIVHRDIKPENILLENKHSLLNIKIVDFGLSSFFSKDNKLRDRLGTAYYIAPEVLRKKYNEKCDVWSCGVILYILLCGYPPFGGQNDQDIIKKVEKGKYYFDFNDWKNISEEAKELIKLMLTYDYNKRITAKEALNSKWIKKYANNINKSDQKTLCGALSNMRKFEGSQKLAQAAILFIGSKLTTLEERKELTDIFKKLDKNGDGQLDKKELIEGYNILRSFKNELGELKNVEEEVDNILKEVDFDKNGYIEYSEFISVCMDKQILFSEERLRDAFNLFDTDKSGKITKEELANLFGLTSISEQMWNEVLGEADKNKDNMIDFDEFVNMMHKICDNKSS

[6] = molecular target: Plasmodium falciparum protein kinase 6 (PK6, PF3D7_1337100) (UniProt Q8IDW1); assay: PfPK6 kinase inhibitors, biochemical, TCAMS library (AID 1159586); conditions: recombinant PfPK6, Kinase-Glo ATP depletion luminescence
Plasmodium falciparum protein kinase 6 (PK6, PF3D7_1337100), sequence (Q8IDW1 1-305): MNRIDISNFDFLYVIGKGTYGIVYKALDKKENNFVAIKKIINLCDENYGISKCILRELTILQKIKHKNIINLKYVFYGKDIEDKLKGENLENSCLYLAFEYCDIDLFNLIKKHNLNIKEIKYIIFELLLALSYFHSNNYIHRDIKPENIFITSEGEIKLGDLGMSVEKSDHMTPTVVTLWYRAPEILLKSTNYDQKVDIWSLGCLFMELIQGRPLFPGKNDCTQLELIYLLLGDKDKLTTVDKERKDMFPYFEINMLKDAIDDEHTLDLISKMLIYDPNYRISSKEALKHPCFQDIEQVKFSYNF

[7] = molecular target: Protein kinase 7 (PK7), Plasmodium falciparum 3D7 (PF3D7_0213400) (UniProt Q7YTF7); assay: inhibition of Plasmodium PK7 catalytic activity – biochemical, TCAMS antimalarial set, Kinase-Glo luminescence (AID 1159587); conditions: recombinant PfPK7, Kinase-Glo ATP depletion luminescence
Protein kinase 7 (PK7), Plasmodium falciparum 3D7 (PF3D7_0213400), sequence (Q7YTF7 1-343): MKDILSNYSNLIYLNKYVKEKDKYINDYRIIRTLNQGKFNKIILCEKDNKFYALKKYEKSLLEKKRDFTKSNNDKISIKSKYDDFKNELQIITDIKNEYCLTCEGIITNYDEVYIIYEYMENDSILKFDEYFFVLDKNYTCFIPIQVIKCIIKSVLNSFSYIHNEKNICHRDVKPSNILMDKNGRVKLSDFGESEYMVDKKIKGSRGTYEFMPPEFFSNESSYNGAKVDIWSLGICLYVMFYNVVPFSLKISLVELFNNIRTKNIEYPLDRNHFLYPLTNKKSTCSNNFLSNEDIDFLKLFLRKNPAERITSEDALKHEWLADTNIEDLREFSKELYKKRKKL

[8] = molecular target: Calcium-dependent protein kinase 4 (Plasmodium falciparum (isolate 3D7)) (UniProt Q8IBS5); assay: PfCDPK4 kinase inhibitors, biochemical, TCAMS library (AID 1159588; cut-off not given, nearly all actives have IC50 up to about 0.91 µM); conditions: recombinant PfCDPK4, Kinase-Glo ATP depletion luminescence
Calcium-dependent protein kinase 4 (Plasmodium falciparum (isolate 3D7)), sequence (Q8IBS5 whole entry, looked up): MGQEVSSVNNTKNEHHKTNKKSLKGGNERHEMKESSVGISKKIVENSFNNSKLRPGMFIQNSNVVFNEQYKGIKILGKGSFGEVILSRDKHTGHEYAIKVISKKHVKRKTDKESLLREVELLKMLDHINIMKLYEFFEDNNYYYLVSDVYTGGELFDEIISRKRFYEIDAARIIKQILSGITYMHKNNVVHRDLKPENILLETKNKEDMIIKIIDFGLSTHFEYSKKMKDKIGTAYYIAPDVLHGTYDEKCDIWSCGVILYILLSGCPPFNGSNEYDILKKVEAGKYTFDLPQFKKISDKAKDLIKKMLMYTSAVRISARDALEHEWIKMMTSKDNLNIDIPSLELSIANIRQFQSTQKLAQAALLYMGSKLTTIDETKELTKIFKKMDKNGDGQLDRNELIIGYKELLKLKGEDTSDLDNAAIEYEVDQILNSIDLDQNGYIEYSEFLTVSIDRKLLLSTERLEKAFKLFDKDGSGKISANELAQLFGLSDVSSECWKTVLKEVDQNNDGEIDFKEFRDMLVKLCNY

CC(C)N1CCN(C(CN2CCN(CCCOc3ccccc3-c3ccccc3)CC2)c2ccc(F)cc2)CC1 (configuration not stated)
inactive: inhibition [3] 5% | outcome [5] | outcome [6] | outcome [7] | outcome [8]
active: growth inhibition [1] 96% | inhibition [2] 98% | growth inhibition [4] 100%

COc1cc2nc(N3CCC(CNC(=O)c4ccc(-c5ccc(C(=O)N(C)C)cc5)cc4)CC3)nc(N)c2cc1OC
active: growth inhibition [1] 89% | growth inhibition [4] 101%
inactive: inhibition [2] 20% | inhibition [3] 0% | outcome [5] | outcome [6] | outcome [7] | outcome [8]

Cc1cccc2[nH]c(-c3cccc(-c4cccc(C(=O)N5CCCCC5CN5CCC(O)C5)c4)c3)nc12 (configuration not stated)
active: growth inhibition [1] 71% | growth inhibition [4] 89%
inactive: inhibition [2] 19% | inhibition [3] -5% | outcome [5] | outcome [6] | outcome [7] | outcome [8]

CCn1cc(C=C2Oc3c(ccc(O)c3CN3CCCCC3)C2=O)c2ccccc21
active: growth inhibition [1] 99% | growth inhibition [4] 101%
inactive: inhibition [2] -9% | inhibition [3] -3% | outcome [5] | outcome [6] | outcome [7] | outcome [8]

CCc1ccc(O)c(-c2cc(C(=O)Nc3ccc(OC)c(Cl)c3)[nH]n2)c1
active: growth inhibition [1] 97% | growth inhibition [4] 93%
inactive: inhibition [2] 15% | inhibition [3] -1% | outcome [5] | outcome [6] | outcome [7] | outcome [8]

O=C(Nc1ccc(Cn2ncc(N3CCNCC3)c(Cl)c2=O)cc1)Nc1ccc(-c2ccccc2)cc1
active: growth inhibition [4] 98%
inactive: growth inhibition [1] 33% | inhibition [2] 29% | inhibition [3] -1% | outcome [5] | outcome [6] | outcome [7] | outcome [8]

CCN(CC)CCCC(C)Nc1c2cc(OC)ccc2nc2cc(Cl)c([N+](=O)[O-])cc12 (configuration not stated)
inactive: inhibition [2] 12% | inhibition [3] 2% | outcome [5] | outcome [6] | outcome [7] | outcome [8]
active: growth inhibition [1] 89% | growth inhibition [4] 100%

O=C(NC1CCN(Cc2ccccc2)CC1)c1cc(-c2cccnc2)nc2ccc(Cl)cc12
inactive: growth inhibition [1] 26% | inhibition [2] -3% | inhibition [3] 1% | outcome [5] | outcome [6] | outcome [7] | outcome [8]
active: growth inhibition [4] 97%

Cc1nccn1CCNC(=O)CN1CCC2(CCC1=O)CC(=O)c1ccccc1O2 (configuration not stated)
inactive: growth inhibition [1] 4% | inhibition [2] -7% | inhibition [3] 7% | outcome [5] | outcome [6] | outcome [7] | outcome [8]
active: growth inhibition [4] 98%

Fc1ccc2nc(-c3cccc(-c4ccc(CNCc5ccccc5)cc4)c3)[nH]c2c1
active: growth inhibition [1] 89% | growth inhibition [4] 102%
inactive: inhibition [2] 27% | inhibition [3] -1% | outcome [5] | outcome [6] | outcome [7] | outcome [8]

O=C(Cc1cnc[nH]1)Nc1cccc(-c2ccc(-c3nc4ccc(F)cc4[nH]3)cc2)c1
inactive: inhibition [2] 4% | inhibition [3] -7% | outcome [5] | outcome [6] | outcome [7] | outcome [8]
active: growth inhibition [1] 84% | growth inhibition [4] 100%

C[C@@H](Oc1cc(-n2cnc3cc(SCCN4CCN(C)CC4)ccc32)sc1C(N)=O)c1ccccc1Cl
inactive: inhibition [2] 46% | inhibition [3] -1% | outcome [5] | outcome [6] | outcome [7] | outcome [8]
active: growth inhibition [1] 65% | growth inhibition [4] 90%

CCNc1cc(C)nc(Nc2ccc(NC(=O)c3ccccc3)cc2)n1
active: growth inhibition [1] 63% | growth inhibition [4] 102%
inactive: inhibition [2] 41% | inhibition [3] -1% | outcome [5] | outcome [6] | outcome [7] | outcome [8]

Cc1ccc(C2CCN(CCCCNC(=O)c3ccc(NC(=O)c4ccc(Cl)cc4)cc3)CC2)c(C)c1
active: growth inhibition [4] 96%
inactive: growth inhibition [1] 10% | inhibition [2] 23% | inhibition [3] -1% | outcome [5] | outcome [6] | outcome [7] | outcome [8]

Cc1ccccc1C(=O)NC(NC(=S)Nc1ccc([N+](=O)[O-])cc1)C(Cl)(Cl)Cl (configuration not stated)
inactive: growth inhibition [1] 39% | inhibition [2] -7% | inhibition [3] 0% | outcome [5] | outcome [6] | outcome [7] | outcome [8]
active: growth inhibition [4] 101%

CCCCN(CCCC)CCCCCCNc1c2ccccc2nc2ccccc12
inactive: inhibition [2] 49% | inhibition [3] 7% | outcome [5] | outcome [6] | outcome [7] | outcome [8]
active: growth inhibition [1] 87% | growth inhibition [4] 95%

COc1ccc(NC(=O)Nc2cccc(-c3cccc(-c4nc5ccc(F)cc5[nH]4)c3)c2)cc1
inactive: growth inhibition [1] 39% | inhibition [3] 5% | outcome [5] | outcome [6] | outcome [7] | outcome [8]
active: inhibition [2] 59% | growth inhibition [4] 99%

COc1ccc2nccc([C@@H](O)CN3CCC(NC(=O)/C=C/c4ccc(Cl)c(C(F)(F)F)c4)CC3)c2c1
active: growth inhibition [1] 89% | growth inhibition [4] 102%
inactive: inhibition [2] 11% | inhibition [3] -4% | outcome [5] | outcome [6] | outcome [7] | outcome [8]

CCCN(CCC)C(C)CCC(C)Nc1c2ccc(Cl)cc2nc2ccc(OC)cc12 (configuration not stated)
active: growth inhibition [1] 99% | growth inhibition [4] 101%
inactive: inhibition [2] 41% | inhibition [3] 3% | outcome [5] | outcome [6] | outcome [7] | outcome [8]

CN(C(=O)NCCc1ccccc1)C1CCN(CCCCCNC(=O)/C=C/c2ccc(Cl)c(Cl)c2)CC1
inactive: growth inhibition [1] 11% | inhibition [2] 43% | inhibition [3] -7% | outcome [5] | outcome [6] | outcome [7] | outcome [8]
active: growth inhibition [4] 93%

CC1(C)N=C(N)N=C(N)N1OCCc1ccc(N)cc1
inactive: inhibition [3] -6% | outcome [5] | outcome [6] | outcome [7] | outcome [8]
active: growth inhibition [1] 95% | inhibition [2] 65% | growth inhibition [4] 93%

CC(C)NCc1ccc(-c2cccc(CN3CCC(c4ccccc4)CC3)c2)c(C(=O)NCC2CCCCC2)c1
active: growth inhibition [1] 76% | growth inhibition [4] 98%
inactive: inhibition [2] 42% | inhibition [3] -5% | outcome [5] | outcome [6] | outcome [7] | outcome [8]

Cc1cc(N[C@@H](Cc2ccccc2)C(=O)Nc2ccccc2)nc(NCCc2cccs2)n1
inactive: inhibition [2] -1% | inhibition [3] -1% | outcome [5] | outcome [6] | outcome [7] | outcome [8]
active: growth inhibition [1] 72% | growth inhibition [4] 100%

COc1ccccc1CCNc1nc(C)cc(N[C@@H](Cc2ccccc2)C(=O)NCCOc2ccccc2)n1
inactive: inhibition [2] 20% | inhibition [3] 4% | outcome [5] | outcome [6] | outcome [7] | outcome [8]
active: growth inhibition [1] 76% | growth inhibition [4] 101%

NC(N)=NC(=O)Nc1cc(F)c(Cl)c(Br)c1
active: growth inhibition [1] 50% | growth inhibition [4] 101%
inactive: inhibition [2] -3% | inhibition [3] 1% | outcome [5] | outcome [6] | outcome [7] | outcome [8]

OC(CNc1ccnc(Nc2cccc(Cl)c2)n1)c1ccccc1C(F)(F)F (configuration not stated)
active: growth inhibition [4] 95%
inactive: growth inhibition [1] 36% | inhibition [2] 40% | inhibition [3] 0% | outcome [5] | outcome [6] | outcome [7] | outcome [8]

Cc1nc2nc(N)nc(N)c2c(C)c1Cc1ccc(C(F)(F)F)cc1
active: inhibition [2] 57% | growth inhibition [4] 96%
inactive: growth inhibition [1] 22% | inhibition [3] -2% | outcome [5] | outcome [6] | outcome [7] | outcome [8]

Cc1ccc(Nc2nc3cc(Nc4ccnc(Nc5ccc(CS(C)(=O)=O)cc5)n4)ccc3o2)cc1
inactive: inhibition [3] 2% | outcome [5] | outcome [6] | outcome [7] | outcome [8]
active: growth inhibition [1] 66% | inhibition [2] 54% | growth inhibition [4] 99%

Cn1cc(CN2CCCC(COC(c3ccc(F)cc3)c3ccc(F)cc3)C2)cn1 (configuration not stated)
inactive: inhibition [2] 15% | inhibition [3] 4% | outcome [5] | outcome [6] | outcome [7] | outcome [8]
active: growth inhibition [1] 100% | growth inhibition [4] 98%

O=C(Nc1ccc(Cl)c(-c2nc3ccccc3[nH]2)c1)c1ccc(-c2ccc(Cl)cc2)o1
active: growth inhibition [4] 89%
inactive: growth inhibition [1] 22% | inhibition [2] 16% | inhibition [3] 0% | outcome [5] | outcome [6] | outcome [7] | outcome [8]

COc1ccccc1N1CCN(C(C(=O)NCc2ccc3c(c2)OCO3)c2ccc(C)cc2)CC1 (configuration not stated)
active: growth inhibition [1] 81% | growth inhibition [4] 85%
inactive: inhibition [2] 1% | inhibition [3] 2% | outcome [5] | outcome [6] | outcome [7] | outcome [8]

COCCNCc1ccc(-c2ccc3c(Nc4ccc(Cl)cc4F)ccnc3c2)o1
active: growth inhibition [1] 100% | growth inhibition [4] 100%
inactive: inhibition [2] 15% | inhibition [3] -2% | outcome [5] | outcome [6] | outcome [7] | outcome [8]

CCOC(=O)c1ccc(NC(=O)N[C@@H](Cc2ccc(O)cc2)C(=O)NC2CCN(Cc3ccc4c(c3)OCO4)CC2)cc1
inactive: growth inhibition [1] 24% | inhibition [2] -1% | inhibition [3] 3% | outcome [5] | outcome [6] | outcome [7] | outcome [8]
active: growth inhibition [4] 86%

Cn1nccc1C(=O)NCCNCc1ccc(-c2ccc(-c3nc4ccc(C(F)(F)F)cc4[nH]3)s2)cc1
active: growth inhibition [1] 99% | growth inhibition [4] 101%
inactive: inhibition [2] 48% | inhibition [3] -5% | outcome [5] | outcome [6] | outcome [7] | outcome [8]

CCOc1ccc2nc(C)cc(NN=Cc3ccccc3[N+](=O)[O-])c2c1
inactive: inhibition [3] -5% | outcome [5] | outcome [6] | outcome [7] | outcome [8]
active: growth inhibition [1] 99% | inhibition [2] 91% | growth inhibition [4] 101%

O=C(Nc1cccc(OC2CCN(Cc3ccccc3)CC2)c1)c1ccc([N+](=O)[O-])cc1
inactive: growth inhibition [1] 2% | inhibition [2] 6% | inhibition [3] 3% | outcome [5] | outcome [6] | outcome [7] | outcome [8]
active: growth inhibition [4] 100%

CN1CCN(c2ccc(CNc3ccc4ncc(-c5cccc(OC(F)(F)F)c5)n4n3)cc2)CC1
active: growth inhibition [1] 78% | growth inhibition [4] 89%
inactive: inhibition [2] 25% | inhibition [3] 3% | outcome [5] | outcome [6] | outcome [7] | outcome [8]

Cc1ccc(F)c(C(=O)Nc2cccc(-c3nn4ccccc4c3-c3ccnc(Nc4cccc(F)c4)n3)c2)c1F
inactive: inhibition [2] 35% | inhibition [3] 6% | outcome [5] | outcome [6] | outcome [7] | outcome [8]
active: growth inhibition [1] 60% | growth inhibition [4] 98%

COc1ccc(CN(C)CCCCc2ccc(NC(=O)COc3cccc4sc5ccccc5c(=O)c34)cc2)cc1OC
inactive: inhibition [2] 26% | inhibition [3] -1% | outcome [5] | outcome [6] | outcome [7] | outcome [8]
active: growth inhibition [1] 84% | growth inhibition [4] 100%
